Compounds with a hit are over-represented: about 2.9% of the library has one in this group of screens.
ADAM10 inh: human ADAM10 inhibitors, primary screen, biochemical, QFRET, HTS; Disintegrin and metalloproteinase domain-containing protein 10 (Homo sapiens), O14672; recombinant ADAM10, EDANS/DABCYL FRET peptide cleavage, 3 h; inhibition, % at 7 µM; hit rate 0.62% among 370,000; AID 720582, 2013;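 active = inhibition above a per-campaign cutoff equal to the mean of compounds falling between control-based bounds plus 3 SD, cut at about 20% in these data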;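 note: 0% = DMSO wells while the 100% control is not disclosed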
Target sequence (O14672 214-748 limits assumed): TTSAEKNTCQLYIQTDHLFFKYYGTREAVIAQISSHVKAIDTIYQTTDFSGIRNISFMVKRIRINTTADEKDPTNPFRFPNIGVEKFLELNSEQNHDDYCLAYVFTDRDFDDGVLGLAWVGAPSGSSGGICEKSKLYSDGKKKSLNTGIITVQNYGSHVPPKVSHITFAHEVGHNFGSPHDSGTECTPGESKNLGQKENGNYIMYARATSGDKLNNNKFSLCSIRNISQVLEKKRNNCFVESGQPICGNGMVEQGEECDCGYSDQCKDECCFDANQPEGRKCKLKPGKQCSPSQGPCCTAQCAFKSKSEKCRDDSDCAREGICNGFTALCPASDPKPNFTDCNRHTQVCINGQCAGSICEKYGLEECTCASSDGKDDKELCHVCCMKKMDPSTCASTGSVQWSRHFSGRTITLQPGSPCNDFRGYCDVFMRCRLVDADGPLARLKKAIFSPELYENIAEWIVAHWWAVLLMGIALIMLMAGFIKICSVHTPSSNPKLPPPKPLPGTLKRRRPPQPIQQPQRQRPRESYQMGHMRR
PLCb3 inh: human PLC-beta3 inhibitors, primary screen, biochemical, fluorescence | hit rate 0.18% among 370,000 | 1-phosphatidylinositol 4,5-bisphosphate phosphodiesterase beta-3 (Homo sapiens), Q01970 | inhibition, % at 12.2 µM | Purified PLC-beta3, fluorogenic substrate; in the data active = inhibition above about 11%;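 note: 0% = median of compound wells on plate and 100% = full blocker control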
PLCg1 inh: PLC-gamma1 enzyme inhibitors, primary screen, biochemical, fluorescence, purified enzyme. fluorogenic substrate. inhibition, % at 12.2 µM. hit rate 0.84% among 370,000; in the data active = inhibition above about 9.5%
KLK7 zymogen act: proKLK7 zymogen activators, primary screen, biochemical, fluorescence intensity | Kallikrein-7 (Homo sapiens), P49862 | hit rate 0.9% among 370,000 | activation, % at 7 µM | purified proKLK7, EDANS-DABCYL substrate fluorescence; 100% is mature enzyme control, 0% vehicle | AID 652039, 2013;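 active = activation above the mean of all tested compounds plus 3 SD, computed per campaign excluding outliers beyond control limits, cut at about 13% in these data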
ADAM17 inh: ADAM17 inhibitors, primary screen, biochemical, QFRET. Disintegrin and metalloproteinase domain-containing protein 17 (Homo sapiens), P78536. recombinant ADAM17, EDANS/DABCYL FRET peptide cleavage. inhibition, % at 6.95 µM. hit rate 0.83% among 370,000. AID 720648, 2013;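 active = inhibition above the mean of compounds lying between control limits plus 3 SD, set per campaign, cut at about 8.5% in these data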;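 note: 0% = DMSO-only wells as the low control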
ADAM10 counter: ADAM10 inhibitors, counter-screen for ADAM17 exosite inhibitor project, biochemical, FRET, human ADAM10. shares compounds with ADAM17 inh. recombinant ADAM10, EDANS/DABCYL FRET peptide cleavage, 3 h. inhibition, % at 6.95 µM. hit rate 47% among 2,900. AID 743256, 2014;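 active = mean inhibition over the triplicate runs exceeds the activity threshold set in the earlier primary screen, cut at about 20% in these data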;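 note: 0% = DMSO wells and 100% = marimastat wells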
ADAM17 confirm: ADAM17 inhibitors, hit retest, confirmation, biochemical, QFRET peptide cleavage; AID 743257, 2014; inhibition, % at 6.95 µM; shares compounds with ADAM17 inh; recombinant ADAM17, EDANS/DABCYL QFRET peptide cleavage; hit rate 65% among 2,900;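 active = mean inhibition across replicates above the hit cutoff set in the primary screen, cut at about 8.5% in these data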;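 note: 0% = DMSO wells and 100% = marimastat wells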
An asterisk follows results filed as active.

`CCOc1ccc(S(=O)(=O)/N=C(/Nc2ccc(C)c(S(=O)(=O)N3CCOCC3)c2)c2ccccc2)cc1` gave ADAM10 inh 13, PLCb3 inh -4, PLCg1 inh 3, KLK7 zymogen act 0 and ADAM17 inh -4.
For C=CCn1c(SCc2cccc(C(F)(F)F)c2)nnc1-c1ccc(OC)cc1 the results were ADAM10 inh -5, PLCb3 inh -1, PLCg1 inh 0, KLK7 zymogen act 0 and ADAM17 inh -2.
CCOC(=O)C1=C(O)/C(=C/c2ccc(-c3ccccc3C(=O)O)o2)SC1=Nc1ccc(OC)cc1 was read as ADAM10 inh 11, PLCb3 inh -32, PLCg1 inh -27, KLK7 zymogen act 0, ADAM17 inh 9.5*, ADAM10 counter 9 and ADAM17 confirm 8.8*.
`C=CCN1C(=O)[C@@H](CC(=O)N2CCN(C(=O)OCC)CC2)[C@]2(C(=O)OC)CCCCC=C12` gave ADAM10 inh -6, PLCb3 inh 1, PLCg1 inh -2, KLK7 zymogen act -1 and ADAM17 inh -5.
N#CCSc1nnc(COc2ccccc2)n1-c1ccccc1 was read as ADAM10 inh 16, PLCb3 inh 5, PLCg1 inh -11, KLK7 zymogen act 0, ADAM17 inh 11*, ADAM10 counter -4 and ADAM17 confirm -2.
Screening Cc1cccc2c(C(=O)O)c3c(nc12)CCCCC3 returned ADAM10 inh -2, PLCb3 inh -3, PLCg1 inh -2, KLK7 zymogen act 0 and ADAM17 inh -2.
For CCC(=O)c1cc2c(C)cc(=O)oc2c(C)c1OC the results were ADAM10 inh -12, PLCb3 inh -7, PLCg1 inh -3, KLK7 zymogen act 0 and ADAM17 inh -3.
COc1ccc([C@H]2Cc3cccc(O)c3C(=O)O2)cc1O was read as ADAM10 inh -8, PLCb3 inh -25, PLCg1 inh -17, KLK7 zymogen act -1 and ADAM17 inh -6.
For COC(=O)[C@]12C[C@H](CC(=O)N3CCC(c4ccccc4)CC3)C(=O)N(Cc3cccc4ccccc34)C1=C[C@H](C1CCCC1)O[C@@H]2C the results were ADAM10 inh -5, PLCb3 inh -3, PLCg1 inh 7, KLK7 zymogen act 0 and ADAM17 inh -4.
CCCCS(=O)(=O)N1CCCc2nc(CC)c(CC)cc21 was read as ADAM10 inh -9, PLCb3 inh -5, PLCg1 inh -4, KLK7 zymogen act 0 and ADAM17 inh -6.
For CCc1ccc([C@H]2[C@@H]3C(=O)C[C@@H]4C(=O)N(c5ccccc5)C(=O)[C@@H]4[C@@H]3CN2S(=O)(=O)c2ccc(C)cc2)cc1 the results were ADAM10 inh 10, PLCb3 inh -3, PLCg1 inh 1, KLK7 zymogen act 1, ADAM17 inh 8.7*, ADAM10 counter 10 and ADAM17 confirm 10*.
COc1ccc(CNC(=O)COC(=O)CCCOc2ccc(Cl)cc2Cl)cc1 was read as ADAM10 inh 10, PLCb3 inh 0, PLCg1 inh 0, KLK7 zymogen act 0 and ADAM17 inh 3.
For CC(CC(=O)OCC(=O)NCc1ccc(Cl)cc1)c1ccccc1 (stereo not drawn) the results were ADAM10 inh 0, PLCb3 inh -4, PLCg1 inh 7, KLK7 zymogen act -1, ADAM17 inh 11*, ADAM10 counter 14 and ADAM17 confirm 10*.
For CCCCN1C(=O)/C(=C/C=C2\SCCN2C)SC1=S the results were ADAM10 inh 15, PLCb3 inh -12, PLCg1 inh -7, KLK7 zymogen act 0, ADAM17 inh 12*, ADAM10 counter 25* and ADAM17 confirm 16*.
For OC1(c2ccccc2)CC(c2ccccc2)c2ccccc2O1 (stereo not drawn) the results were ADAM10 inh 14, PLCb3 inh 2, PLCg1 inh 2, KLK7 zymogen act 0, ADAM17 inh 9.2*, ADAM10 counter 30* and ADAM17 confirm 16*.
CCCNC(=S)Nc1ccc(Nc2ccccc2)cc1 was read as ADAM10 inh 9, PLCb3 inh 1, PLCg1 inh 4, KLK7 zymogen act 0 and ADAM17 inh 2.
Screening O=C(NCc1ccncc1)c1cccc(S(=O)(=O)NCc2ccccc2)c1 returned ADAM10 inh 2, PLCb3 inh 1, PLCg1 inh 6, KLK7 zymogen act 0 and ADAM17 inh 4.
`COc1ccccc1NS(=O)(=O)c1ccc(Cl)c(NC(=S)NC(=O)C2CCCC2)c1` gave ADAM10 inh 13, PLCb3 inh -1, PLCg1 inh 0, KLK7 zymogen act 0, ADAM17 inh 9.9*, ADAM10 counter 38* and ADAM17 confirm 17*.
COc1ccc(S(=O)(=O)N(C)C[C@H]2Oc3ccc(NS(=O)(=O)c4ccccc4)cc3CC(=O)N([C@H](C)CO)C[C@@H]2C)cc1 was read as ADAM10 inh 15, PLCb3 inh 3, PLCg1 inh 5, KLK7 zymogen act 1, ADAM17 inh 13*, ADAM10 counter -5 and ADAM17 confirm -2.
CN1CCS/C1=C/C=C1\SC(=S)N(CC(=O)O)C1=O was read as ADAM10 inh 15, PLCb3 inh -14, PLCg1 inh -14, KLK7 zymogen act 0, ADAM17 inh 8.9*, ADAM10 counter 27* and ADAM17 confirm 13*.
CCOC(=O)c1sc2nc(CSc3ccccc3)nc(N3CCC(C(N)=O)CC3)c2c1C was read as ADAM10 inh -10, PLCb3 inh -34, PLCg1 inh -26, KLK7 zymogen act -3 and ADAM17 inh 0.
`Cc1cc(F)ccc1-c1cc(C(=O)NCc2ccc(C(F)(F)F)cc2)[nH]n1` gave ADAM10 inh 14, PLCb3 inh 0, PLCg1 inh -1, KLK7 zymogen act 0, ADAM17 inh 11*, ADAM10 counter 24* and ADAM17 confirm 13*.
Screening CC(c1cccs1)N(Cc1ccco1)C(=O)Nc1ccc(Cl)c(Cl)c1 (stereo not drawn) returned ADAM10 inh 10, PLCb3 inh 6, PLCg1 inh 3, KLK7 zymogen act 0, ADAM17 inh 8.6*, ADAM10 counter -1 and ADAM17 confirm 6.
